In publication PMC7819943, “Rice protein-binding microarrays: a tool to detect cis-acting elements near promoter regions in rice” one finds binding signal data, which are given here for 46 sequences.

Over roughly 39,000 sequences, “fluorescence intensity (a.u.)” has its median near 4,300; the highest 2% begin near 39,000. This excerpt belongs to a sample that is enriched for the highest values.

The assay has as its target T1, OsSMF1 (Oryza sativa, UniProt Q6ZLB0 1-436).
T1 sequence: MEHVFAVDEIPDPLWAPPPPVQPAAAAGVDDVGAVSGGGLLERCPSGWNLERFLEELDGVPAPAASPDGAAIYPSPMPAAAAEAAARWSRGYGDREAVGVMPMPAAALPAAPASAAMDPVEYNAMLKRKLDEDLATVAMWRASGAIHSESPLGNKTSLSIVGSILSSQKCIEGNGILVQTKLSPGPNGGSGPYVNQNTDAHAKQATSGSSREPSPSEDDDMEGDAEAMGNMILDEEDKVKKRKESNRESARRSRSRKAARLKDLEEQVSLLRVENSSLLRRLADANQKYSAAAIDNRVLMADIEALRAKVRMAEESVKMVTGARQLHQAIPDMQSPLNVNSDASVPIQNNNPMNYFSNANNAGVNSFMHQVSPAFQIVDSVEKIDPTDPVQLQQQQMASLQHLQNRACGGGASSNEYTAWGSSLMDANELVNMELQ
Description: protein-binding microarray (RPBM); PBS, 2% BSA, 51.3 ng/ul salmon testes DNA, 50 uM zinc acetate, 200 nM TF, 25 C, 1 h; high values mean tight binding. Conditions: protein: recombinant; tags: N-terminal polyhistidine and DsRed monomer fusion (pET32a); chain copies: 2; label: CyDye5-dUTP incorporated in the synthesized complementary strand; 3' TTTTT single-stranded linker to array surface; dsDNA, one strand shown. Put shortly: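 Ni–NTA purification followed expression in E. coli BL21-CodonPlus of transcription factors fused N-terminally to a polyhistidine tag and DsRed. At 200 nM in PBS with 2% BSA, salmon testes DNA and 50 µM zinc acetate, the protein was incubated for 1 h at 25 °C with a custom Agilent array that had been primer-extended with Cy5-dUTP and blocked with 2% BSA. After washing, the array was read on an Axon 4000B scanner. The binding signal is per-feature fluorescence intensity in arbitrary units.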
For the sequence “AGAATTTGTTCGTCACCCATATATCGGCGTCATGACCTCGCGGAGTCACCTAGTGCAG”, the binding signal is 3510 fluorescence intensity (a.u.).

On to “GTCGGATCCCCGCGCAATCATACACACGTGTCGCCGTCGCCGGAGTCACCTAGTGCAG”, for which the binding signal was 8730 fluorescence intensity (a.u.).

Consider “TTAGGACCATAATATCTAATGTTACATGCCACGTACCAAACGGAGTCACCTAGTGCAG”, for which the binding signal is 7280 fluorescence intensity (a.u.).

In the case of “GCCGCCCGCGCGCGACCGCGTGACGTCGCAGCCGCACCGACGGAGTCACCTAGTGCAG”, the binding signal was 6080 fluorescence intensity (a.u.).

Consider “GCGGAGGAGGCAAGGAGATCAGGCGGCAGAGGAAAGGGGCCGGAGTCACCTAGTGCAG”, for which the binding signal is 3280 fluorescence intensity (a.u.).

“GACGGGCGGCGGTGGGGCTGACGCGGGCGACGGAGGGGCTCGGAGTCACCTAGTGCAG”: the binding signal was 6720 fluorescence intensity (a.u.).

Consider “TCGTCCGATCCCCTAGCGTGGCCACCGATCCGCCCGTCCCCGGAGTCACCTAGTGCAG”, for which the binding signal is 3230 fluorescence intensity (a.u.).

In the case of “GATCAAACCAGCGGCAGATGAGGGCGCAAAGAGAAAGAGCCGGAGTCACCTAGTGCAG”, the binding signal is 4210 fluorescence intensity (a.u.).

As to “TGCCACCGTGGCGGCCGGGCCGATCCCCTAGCTGACGTGGCGGAGTCACCTAGTGCAG”, the binding signal was 41900 fluorescence intensity (a.u.).

Turning to “GGCTTCGCCGACGGTGGCTCGGGCGACGGCGATGCTGGGGCGGAGTCACCTAGTGCAG”, the binding signal is 58600 fluorescence intensity (a.u.).

Regarding “ACGGCATCGATCGATCGCGGGCGACGTGGCTGAGTGGCGGCGGAGTCACCTAGTGCAG”, the binding signal was 6420 fluorescence intensity (a.u.).

“CTGGTCGGCGCGGGCACGCGCTTGCGGAGGCTGGGGAGTCCGGAGTCACCTAGTGCAG”: the binding signal is 39700 fluorescence intensity (a.u.).

“TTGGGCGGCGGTGCGGGGAGGCTGAGGGGCGGCGCCGGCGCGGAGTCACCTAGTGCAG”: the binding signal was 3580 fluorescence intensity (a.u.).

“CGCTGCGGGGAGTCGGCGCTTCGTCGGAGGCGGCGGGGCGCGGAGTCACCTAGTGCAG”: the binding signal was 3230 fluorescence intensity (a.u.).

Regarding “GCCGCTTCGATGCTGGCGGCAGGGTGGGGCGGGGATGCCTCGGAGTCACCTAGTGCAG”, the binding signal is 6170 fluorescence intensity (a.u.).

For the sequence “AGAGGGGCAGAGAGAGAGAGTGAGTGAGAAAGAGATCAAGCGGAGTCACCTAGTGCAG”, the binding signal was 56600 fluorescence intensity (a.u.).

“GAAAGTTGCTGCGAACATACGTGATGACGCGACTAAAGCTCGGAGTCACCTAGTGCAG”: the binding signal was 5210 fluorescence intensity (a.u.).

On to “ATAGCCCAACTCGAATCAATCCACGTCTCCACCGTTCATCCGGAGTCACCTAGTGCAG”, for which the binding signal was 3360 fluorescence intensity (a.u.).

Take “TCCGTCGCGATTCGCCACCTCGCCCTCGTCTCGTTTTAGCCGGAGTCACCTAGTGCAG”: the binding signal is 3450 fluorescence intensity (a.u.).

For the sequence “ATGCACTTCCTGTCACGGTCCGGCCCATCCTAGCTGCCGGCGGAGTCACCTAGTGCAG”, the binding signal was 3290 fluorescence intensity (a.u.).

On to “AAACTTCTCTTCAGATAAAGATTTACTACCGTGTCAAATTCGGAGTCACCTAGTGCAG”, for which the binding signal is 3800 fluorescence intensity (a.u.).

With “CTCCGTCCACTGGACAGGGCAGAGGCTGCCTACCAGACACCGGAGTCACCTAGTGCAG”, the binding signal was 4640 fluorescence intensity (a.u.).

Regarding “GACAGTAGCAGCAGTGGACACGTCGATTTCGCAATTCGTGCGGAGTCACCTAGTGCAG”, the binding signal is 5760 fluorescence intensity (a.u.).

Take “GCCAGGCGACGCGACGAGTCAGCTCAGCTCGCGCCCGCGGCGGAGTCACCTAGTGCAG”: the binding signal is 3700 fluorescence intensity (a.u.).

As to “CGGTGGCAGCCCGGCGGCGTGGAGCGCGCTGCTTAGCGCGCGGAGTCACCTAGTGCAG”, the binding signal was 53600 fluorescence intensity (a.u.).

Consider “GAAGAGGGGAGGGAGCTCCAAAAGGGCGAGAAAGTAAGCGCGGAGTCACCTAGTGCAG”, for which the binding signal was 39400 fluorescence intensity (a.u.).

“GAGGTACCGGCCGTACGCGCCGCGGAGGCGGACGTAGGGCCGGAGTCACCTAGTGCAG”: the binding signal was 31200 fluorescence intensity (a.u.).

As for “TCCCGTGCAGCCGTGGCAGCCGCGCGCTGCTCGAGTCCGGCGGAGTCACCTAGTGCAG”, the binding signal is 4470 fluorescence intensity (a.u.).

In the case of “GCGGCGGTGTCTCGCGCCGCCAGCCTACAAATGGGGAGAGCGGAGTCACCTAGTGCAG”, the binding signal is 40300 fluorescence intensity (a.u.).

For “GGCGAGCGCGGCGGAGGAGCGGCGGCGGGCGAGCGCGGCGCGGAGTCACCTAGTGCAG”, the binding signal was 8450 fluorescence intensity (a.u.).

Take “CGAGAGGTACCGCGCGCTGCCGGCGGAGAAGCGGGCGAGGCGGAGTCACCTAGTGCAG”: the binding signal was 41500 fluorescence intensity (a.u.).

Consider “GGCGCCAGCCCCGGTGCCGGGGAGTGTGGCGGAGCGGGAGCGGAGTCACCTAGTGCAG”, for which the binding signal is 3910 fluorescence intensity (a.u.).

In the case of “GGAGCGCGGACTCGCCGGCCAGCCGCGTCACGCGCTGGCGCGGAGTCACCTAGTGCAG”, the binding signal is 6650 fluorescence intensity (a.u.).

Regarding “GAGAGGGGAAGGGCGCTAGTAAGAAGCGCTAAGGGATGAGCGGAGTCACCTAGTGCAG”, the binding signal was 3180 fluorescence intensity (a.u.).

With “GAGAGAGAGAGGGGACCAACTGAAAAGAGAGAGAAGCTAGCGGAGTCACCTAGTGCAG”, the binding signal is 31200 fluorescence intensity (a.u.).

“TGCTTAGCCGTGCGGCCCGTGCGGCGTCAATGGCGTGGCGCGGAGTCACCTAGTGCAG”: the binding signal is 4440 fluorescence intensity (a.u.).

As for “ATACTTCCATTTGTGCCATACATTTTGTCATTTCGACCTGCGGAGTCACCTAGTGCAG”, the binding signal was 3330 fluorescence intensity (a.u.).

As for “GGTTTTAACCCCGATTTCGTTCGACGTGGCGGCTGAGTCACGGAGTCACCTAGTGCAG”, the binding signal was 10800 fluorescence intensity (a.u.).

In the case of “ATTCACTTTCTTGATTACGTAGAAGCTTCAGTGTCTATTCCGGAGTCACCTAGTGCAG”, the binding signal was 3810 fluorescence intensity (a.u.).

For “ACAAGTACTACACGCGAATGTATTTCAATAGAAATTTATCCGGAGTCACCTAGTGCAG”, the binding signal is 35600 fluorescence intensity (a.u.).

Regarding “TGCATGTACGATACTGGAGCTGATCCTCGCCATCATATCCCGGAGTCACCTAGTGCAG”, the binding signal is 3160 fluorescence intensity (a.u.).

As to “GTGCGCGCGGTGCTTAGGCAGACGCGGCCCAGATCGGCGCCGGAGTCACCTAGTGCAG”, the binding signal is 40500 fluorescence intensity (a.u.).

Turning to “GGCGGCGGCGGAGAAGGAGAGGCCGCCCGCCGCGTGGCGCCGGAGTCACCTAGTGCAG”, the binding signal is 6420 fluorescence intensity (a.u.).

In the case of “ACAAACCAACCAACCCTCCTCGCCGCGGCCGCCGCCACCGCGGAGTCACCTAGTGCAG”, the binding signal is 3400 fluorescence intensity (a.u.).

Take “ACGATCGGTGACGACGAGCGACGACGCGGCATGAAGACGCCGGAGTCACCTAGTGCAG”: the binding signal was 3300 fluorescence intensity (a.u.).

Regarding “AGAAGCGCGCCGAGGAGGCCCGCTCGTTCAACCGCGCCGCCGGAGTCACCTAGTGCAG”, the binding signal is 65500 fluorescence intensity (a.u.).
